Shown are actives, neighbours in structure and some others; about 6.7% of the full set was active somewhere.
GDH-TPI counter-1: GDH-TPI coupling enzyme inhibitors, primary screen, artefact control for M. tuberculosis FBA inhibitor project, biochemical, absorbance, full deck; GDH-TPI coupled enzyme counterscreen, NADH absorbance; inhibition, % at 4.8 µM; hit rate 1.2% among 360,000; AID 588335, 2011; in the data active means inhibition above about 30%;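 further: 0% = DMSO wells and 100% = wells lacking the enzyme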
Mtb FBA inh: Mtb FBA enzyme inhibitors, primary screen, biochemical, fluorescence, strain H37Rv | Fructose-bisphosphate aldolase (Mycobacterium tuberculosis (strain ATCC 25618 / H37Rv)), … | purified M. tuberculosis FBA, fluorescence read-out | inhibition, % at 1 µM | hit rate 2.3% among 360,000;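 further: 0% = vehicle and 100% = reference inhibitor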
Target sequence (P9WQA3 whole entry, looked up): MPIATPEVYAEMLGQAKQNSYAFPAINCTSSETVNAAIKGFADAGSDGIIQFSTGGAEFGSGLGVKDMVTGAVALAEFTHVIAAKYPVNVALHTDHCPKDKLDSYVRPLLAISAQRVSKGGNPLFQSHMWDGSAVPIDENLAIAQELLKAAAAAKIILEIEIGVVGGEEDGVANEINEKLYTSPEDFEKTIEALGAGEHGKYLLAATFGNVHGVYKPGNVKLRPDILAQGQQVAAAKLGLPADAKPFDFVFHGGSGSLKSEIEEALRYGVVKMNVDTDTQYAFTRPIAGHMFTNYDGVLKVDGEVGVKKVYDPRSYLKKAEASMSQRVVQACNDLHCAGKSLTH
BoNT-F LC inh: BoNT/F light chain protease inhibitors, primary screen, biochemical, flow cytometry, MLPCN library. Botulinum neurotoxin type F light chain protease (Clostridium botulinum). Multiplex microsphere protease cleavage assay. inhibition, % at 10 µM. hit rate 0.22% among 360,000. AID 588497, 2011; in the data active means inhibition above about 35%, passing the limit was not always enough; inconclusive means no clear call, values can overlap the other calls; further: plate controls were buffer without enzyme for full effect and enzyme alone for no effect
Anthrax LF prot: Bacillus anthracis LF protease inhibitors, primary screen, biochemical, multiplex microsphere, MLPCN library | multiplex microsphere protease cleavage assay | hit rate 0.12% among 360,000 | Lethal factor (Bacillus anthracis), P15917 | inhibition, % at 10 µM; in the data active means inhibition above about 30%; inconclusive means no clear call, values can overlap the other calls; further: plate controls were buffer without enzyme for full effect and enzyme alone for no effect
Bead autofluor: compound fluorescence in toxin protease inhibitor counterscreen. compound autofluorescence counterscreen, microsphere flow cytometry; active compounds read high. fluorescence intensity (no concentration beside the values). hit rate 3.1% among 360,000. AID 624483; in the data active means fluorescence intensity above about 16000; inconclusive means no clear call, values can overlap the other calls
BoNT-A LC inh2: BoNT/A light chain protease inhibitors, primary screen, biochemical, flow cytometry, MLPCN library; multiplex microsphere protease substrate cleavage; inhibition, % at 10 µM; AID 588499, 2011; hit rate 0.17% among 360,000; in the data active means inhibition above about 30%; inconclusive means no clear call, values can overlap the other calls; further: plate controls were buffer without enzyme for full effect and enzyme alone for no effect
Mtb FBA inh conf: M. tuberculosis aldolase blockers, biochemical, fluorescence, strain H37Rv, confirmation. shares compounds with Mtb FBA inh. purified M. tuberculosis FBA, fluorescence read-out. inhibition, % at 1 µM. hit rate 78% among 5,600. AID 651616, 2012;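 further: 0% = vehicle wells and 100% = reference inhibitor wells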
GDH-TPI counter-2: GDH-TPI coupling enzyme inhibitors, artefact control for M. tuberculosis FBA inhibitor project, biochemical, fluorescence, high throughput; shares compounds with Mtb FBA inh; GDH-TPI coupled enzyme counterscreen; inhibition, % at 1 µM; hit rate 81% among 5,600; in the data active means inhibition above about 10%
GDH-TPI dose: GDH-TPI coupling enzyme inhibitors, dose response, artefact control for M. tuberculosis FBA inhibitor project, biochemical, fluorescence, IC50; shares compounds with Mtb FBA inh; GDH-TPI coupled enzyme assay, artifact counterscreen; IC50, µM; hit rate 79% among 170; call rule not given here
* marks the source's active call; other numbers are inactive results; ? = inconclusive; nt = no result shown; + = active, no number. Unless noted, no stated cut-off is given here; in the data, active means inhibition above about 27%; inactive means the rest.

SMILES | GDH-TPI counter-1 | Mtb FBA inh | BoNT-F LC inh | Anthrax LF prot | Bead autofluor | BoNT-A LC inh2 | Mtb FBA inh conf | GDH-TPI counter-2 | others
O=C(O)CCN1C(=O)c2ccc(NC(=O)C(c3ccccc3)c3ccccc3)cc2C1=O | 10 | 36* | nt | nt | nt | nt | -4 | -6
CCCCc1cc(=O)oc2cc(C)cc(OC(C)C(=O)NCc3ccncc3)c12 (stereo unspecified) | 1 | 42* | -1 | -2 | 4631 | 0 | 109* | 76*
COc1ccc(OC)c(NC(=O)CN2C(=O)NC(C)(c3ccc4c(c3)OCCO4)C2=O)c1 (stereo unspecified) | 7 | -1 | -10 | -3 | 3734 | -1 | nt | nt
CCOC(=O)c1sc(N)nc1-c1ccccc1 | 7 | 7 | -6 | 1 | 5382 | 0 | nt | nt
C=CCOc1ccc(CNc2ccc3[nH]c(=O)[nH]c3c2)cc1OC | 15 | 85* | -5 | -1 | 4385 | 2 | 114* | 88*
CN1CCc2c(sc3nc(NCCO)n(-c4cccc(Cl)c4)c(=O)c23)C1 | 23 | 71* | -9 | -12 | 6013 | 12 | 109* | 88*
Cc1cccc(Cn2c(-c3ccc[nH]c3=O)nc3ccccc32)c1 | 12 | 101* | 29 | -7 | 3298 | -1 | + | +
O=c1c(-c2ccccc2)c(O)c2ccccc2n1-c1ccccc1 | 19 | 32* | -1 | 2 | 3035 | -4 | 87* | 73*
CCC[C@@H]1C[C@@H](C(=O)N[C@H]([C@@H](C)O)[C@H]2O[C@H](SC)[C@H](O)[C@@H](O)C2O)N(C)C1 (stereo partly specified) | -4 | 3 | 9 | 6 | 5357 | 1 | nt | nt
O=[N+]([O-])c1ccc(C=Nc2cccc3ccccc23)s1 | -2 | 50* | -1 | 1 | 3982 | 0 | 6 | -1
COc1cccc2c(=O)c(C/C=C(/C)Cl)c(C)[nH]c12 | 4 | 39* | -11 | -2 | 3402 | 0 | 50* | 42*
COc1cc2cc(CN(CCCO)S(=O)(=O)c3ccccc3Cl)c(=O)[nH]c2cc1OC | -3 | 19 | -1 | -2 | 10480 | 1 | nt | nt
CCc1ccc(NC(=O)CSc2nc3cc(C(=O)OC)ccc3c(=O)n2CC2CCCO2)cc1 (stereo unspecified) | -2 | -4 | 6 | 8 | 8177 | 3 | nt | nt
O=C(Nc1ccc(N2CCOCC2)cc1)C1CCN(S(=O)(=O)c2ccccc2F)CC1 | 3 | 37* | -12 | -2 | 4084 | 0 | 26 | 19*
COc1ccc(OC)c(N(CC(=O)NCCSc2ccccc2)S(C)(=O)=O)c1 | 1 | -2 | 1 | -6 | 4644 | 0 | nt | nt
O=C1NC(c2ccco2)Nc2ccccc21 (stereo unspecified) | 2 | 43* | -14 | 0 | 4913 | 0 | 57* | 49*
Cc1c(OC(C)C(=O)NCc2cccnc2)ccc2c3c(c(=O)oc12)CCCC3 (stereo unspecified) | 7 | 61* | 2 | -1 | 5380 | 1 | + | +
CCC(C)N1C(=O)/C(=C/c2c(NCCCOC(C)C)nc3c(C)cccn3c2=O)SC1=S (stereo unspecified) | 18 | -1 | ? | ? | ? | ? | nt | nt
Cc1ccc(-c2nnc(-c3ccc4c(c3)OCO4)o2)cc1 | 11 | 27* | -2 | 0 | 2652 | 0 | 75* | 55*
CCOc1ccc2cc(C(=O)NCc3ccccc3)c(=N)oc2c1 | 10 | 41* | 16 | 1 | 2989 | -2 | 53* | 35*
O=C(NCc1cccs1)c1cccc(S(=O)(=O)N2CCCCC2)c1 | 6 | -1 | -3 | -7 | 9346 | 1 | nt | nt
Cc1cc(C(=O)COC(=O)C2=NNC(=O)CC2)c(C)n1-c1ccc(OC(F)F)cc1 | -1 | 2 | 1 | -2 | 2719 | 0 | nt | nt
CCOC(=O)c1nnn(-c2nonc2N)c1CSc1ccc(C)cc1 | 4 | -1 | -18 | -2 | 4636 | -1 | nt | nt
Cc1ccc(-n2c(=O)c3c(c4cc(C)ccc4n3C)n(CC(=O)NCC3CCCO3)c2=O)cc1 (stereo unspecified) | 16 | 63* | -2 | -3 | 3113 | -1 | 54* | 50*
CCCOC1CCCN(C(=O)c2cc(COc3c(F)cccc3F)on2)C1 (stereo unspecified) | -5 | -1 | 0 | 0 | 6073 | 0 | nt | nt
SMILES | GDH-TPI counter-1 | Mtb FBA inh | BoNT-F LC inh | Anthrax LF prot | Bead autofluor | BoNT-A LC inh2 | Mtb FBA inh conf | GDH-TPI counter-2 | others
CCCN(C(=O)c1ccccc1N)c1c(C)n(C)n(-c2ccccc2)c1=O | 4 | 3 | 3 | -4 | 9976 | 1 | nt | nt
CCCn1nc2cc(C(=O)NCc3ccc(OC(F)(F)F)cc3)ccc2c1OCC | 1 | 37* | 1 | -1 | 4105 | 0 | 102* | 81*
CC1(C(=O)NCC2CC2)Cc2c(-c3cccc(C(N)=O)c3)ccnc2O1 (stereo unspecified) | 7 | 1 | 3 | -6 | 2956 | 0 | nt | nt
COCCNc1oc(-c2ccc(F)cc2)nc1C#N | 9 | 107* | -3 | 3 | 3471 | -1 | 8 | -1
O=C(O)Cn1cc(C(=S)N2CCOCC2)c2ccccc21 | 7 | 1 | -2 | 0 | 8513 | -1 | nt | nt
CCCc1cc(=O)oc2cc(C)cc(OCC(=O)N3CCC(C(N)=O)CC3)c12 | 19 | 39* | -4 | -4 | 5598 | 0 | 85* | 81*
COc1ccc(C2CC3(CC(C)(C)NC(=S)N3)Oc3cc(O)cc(C)c32)cc1OC (stereo unspecified) | -4 | 1 | 0 | -3 | 4743 | 1 | nt | nt
CCN(C(=O)COC(=O)c1nccnc1N)c1cccc2ccccc12 | 7 | 63* | 2 | -7 | 4016 | 0 | 109* | 80*
O=C(O)c1cccc(Nc2ncnc3ccccc23)c1 | 14 | 49* | -11 | -1 | 8097 | -1 | 83* | 78*
COc1cccc(-c2nc3ccc(C(=O)NC(C)Cc4cccnc4)cc3o2)c1 (stereo unspecified) | 5 | 43* | ? | 20 | 3478 | 1 | 65* | 32*
CCC(=O)Nc1c(S(=O)(=O)c2ccccc2)c2nc3ccccc3nc2n1C(C)c1ccccc1 (stereo unspecified) | 27 | 73* | -9 | 2 | 2051 | 12 | 73* | 68*
